Article PMC7819943, “Rice protein-binding microarrays: a tool to detect cis-acting elements near promoter regions in rice”
The full ranking holds about 68,000 sequences; the median of “fluorescence intensity (a.u.)” is about 9,100, and the highest 2% start at about 16,000. The list comes from a sample in which the highest values are over-represented; it also holds similar and randomly drawn sequences.

The sequences below were run against OsWRKY34 (Oryza sativa, UniProt Q0JBA9 1-250) (assay: protein-binding microarray (RPBM); PBS, 2% BSA, 51.3 ng/ul salmon testes DNA, 50 uM zinc acetate, 200 nM TF, 25 C, 1 h; high values mean tight binding). Details: protein: recombinant; tags: N-terminal polyhistidine and DsRed monomer fusion (pET32a); label: CyDye5-dUTP incorporated in the synthesized complementary strand; 3' TTTTT single-stranded linker to array surface; dsDNA, one strand shown.
Method in brief: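 Transcription factors were each fused at the N-terminus to a polyhistidine tag plus DsRed and expressed in E. coli BL21-CodonPlus before Ni–NTA purification. Binding to a double-stranded custom Agilent array was carried out with 200 nM protein at 25 °C for 1 h in PBS, 2% BSA, salmon testes DNA and 50 µM zinc acetate. The binding signal is per-feature fluorescence intensity, in arbitrary units, on an Axon 4000B scanner.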

OsWRKY34, sequence (Q0JBA9 entry or part of it): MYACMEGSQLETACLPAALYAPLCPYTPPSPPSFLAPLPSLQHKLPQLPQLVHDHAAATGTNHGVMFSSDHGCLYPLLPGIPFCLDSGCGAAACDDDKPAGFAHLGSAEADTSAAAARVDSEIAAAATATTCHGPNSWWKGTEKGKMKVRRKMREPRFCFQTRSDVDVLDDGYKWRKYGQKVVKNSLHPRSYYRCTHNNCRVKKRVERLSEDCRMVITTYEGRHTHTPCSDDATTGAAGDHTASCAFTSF

Point of comparison: “CTCCGTTTTTTAATAGATGACGCCGTTGACTTTTTCTCACCGGAGTCACCTAGTGCAG”, binding signal 27800 fluorescence intensity (a.u.). Against it:
- CTTCTTCTATATCTGTAATCTTTCCTTATCTCCTCCCATGCGGAGTCACCTAGTGCAG — lower, 8520 fluorescence intensity (a.u.)
- CCACCTCGTTTTATGTAAAACACTTAATCTTCAACTTCAGCGGAGTCACCTAGTGCAG — lower, 8860 fluorescence intensity (a.u.)
- CGCAATCCACTTTCTCTCGCCAAGTCGTCGTCCATCCGATCGGAGTCACCTAGTGCAG — lower, 9020 fluorescence intensity (a.u.)
- TTTTCAGCGTGTGCATCACATGGTCCGTATCTTTAATACTCGGAGTCACCTAGTGCAG — lower, 8520 fluorescence intensity (a.u.)
- TCCTGTCGTATGTCTTCACCACCACACAAACAATGCTTCTCGGAGTCACCTAGTGCAG — lower, 9550 fluorescence intensity (a.u.)
- ACTCCACTTAGGCTGCATTCGTTCTAGATACATTGAGTTACGGAGTCACCTAGTGCAG — lower, 9970 fluorescence intensity (a.u.)
- GCCTTTGTCGGTCATGTTCCCATCGCTTTAGTTCTTCTCACGGAGTCACCTAGTGCAG — lower, 15000 fluorescence intensity (a.u.)
- GTGATAGAAAAGTTGTGTGTGTATGAAATGTTTGATGCGACGGAGTCACCTAGTGCAG — lower, 8750 fluorescence intensity (a.u.)
- ATACTGAGAAAGTGCCAAGTTTTTGTCTGCTTCATGTAACCGGAGTCACCTAGTGCAG — lower, 8110 fluorescence intensity (a.u.)
- GACCTCGCCGTCGCCGTCGCCGCCGCCGCCGCCGCCATGGCGGAGTCACCTAGTGCAG — lower, 9900 fluorescence intensity (a.u.)
- CATTGTTCCTCACAGGATCAGGGGTGGAGAGTGAAGAGAGCGGAGTCACCTAGTGCAG — lower, 8070 fluorescence intensity (a.u.)
- GTGGTTGATTTGACCTTTTACATTGTACAGATGGTATTGGCGGAGTCACCTAGTGCAG — lower, 8480 fluorescence intensity (a.u.)
- GATCCGCGGCGCGGGTGGGGTTGTGGGGCGGGCGGAGATGCGGAGTCACCTAGTGCAG — lower, 19200 fluorescence intensity (a.u.)
- CCGCGGGTGGGGAGATTTGACCGGCGTTGACTCCGGGATGCGGAGTCACCTAGTGCAG — lower, 14300 fluorescence intensity (a.u.)
- GCGGGCAGTGGGCGCGAGATCTCATCCGAGTGGGTGGGCGCGGAGTCACCTAGTGCAG — lower, 8060 fluorescence intensity (a.u.)
- CTTCTCCTCTAGTCTGTGGTTGGCTGGCGATGGTGGCTTGCGGAGTCACCTAGTGCAG — lower, 8820 fluorescence intensity (a.u.)
- AGCGATGGTGGTGGTGGTGGTGGTGGTGGCTGGGTTGCTTCGGAGTCACCTAGTGCAG — higher, 28200 fluorescence intensity (a.u.)
- TGCGGGATGGCTGGTTGGTGTGCGTGTGCTTCGGTGCGTTCGGAGTCACCTAGTGCAG — lower, 10400 fluorescence intensity (a.u.)
- CAGCCATCGCCTCCCCGACTCCCGTCGTTGTCCACCCCGTCGGAGTCACCTAGTGCAG — lower, 8260 fluorescence intensity (a.u.)
- TGTTCTGCCAGCCAATCCAGATCGCCCTCGTATGCACGCTCGGAGTCACCTAGTGCAG — lower, 8890 fluorescence intensity (a.u.)
- TGAACTCCTAATACTGTCCTACCACTTCTACATGTCTTCTCGGAGTCACCTAGTGCAG — lower, 11300 fluorescence intensity (a.u.)
- GCCTGCGCCGATCCCCATCCATTCCGCGAGCGAGCGAGTGCGGAGTCACCTAGTGCAG — lower, 8160 fluorescence intensity (a.u.)
- AACAGCTCTCGATCTGATCGTCCCCACACCGCACGCTGACCGGAGTCACCTAGTGCAG — lower, 9930 fluorescence intensity (a.u.)
- CCTCGCCGAAGCCTCTCTACCTCTGTGTGTCTCTCTCTCCCGGAGTCACCTAGTGCAG — lower, 8120 fluorescence intensity (a.u.)
- AAACTTCCCCGCGTACGATGACGCCAATACACATACATATCGGAGTCACCTAGTGCAG — lower, 10700 fluorescence intensity (a.u.)
- GAGTGTATTTCATCTCAAGTTAGCATGCGAGTTTTTTTTACGGAGTCACCTAGTGCAG — lower, 8210 fluorescence intensity (a.u.)
- TATCGTGCTTCCATGTGCACAGATCGATCAAACTCGCATGCGGAGTCACCTAGTGCAG — lower, 9270 fluorescence intensity (a.u.)
- ATACATGACGCCGTTGATTTTTTAATCAACGTTTGACCATCGGAGTCACCTAGTGCAG — lower, 8210 fluorescence intensity (a.u.)
- GTGTATGATGCCGTTGACTTTTTATCCAACGTTTGACCATCGGAGTCACCTAGTGCAG — higher, 38800 fluorescence intensity (a.u.)
- ATGTATGACGCTGTTGACTTTGTAACCAATATTTGACCATCGGAGTCACCTAGTGCAG — lower, 13400 fluorescence intensity (a.u.)
- GGTATAGTTTTATACTGTTTATATCCAACGTTTGACCGTTCGGAGTCACCTAGTGCAG — lower, 10200 fluorescence intensity (a.u.)
- GTGTATTTATGGTTTTTTTTTCAACGTTTGACCATCCGTTCGGAGTCACCTAGTGCAG — lower, 12300 fluorescence intensity (a.u.)
- TGTATGATGCTGTTGACTTTTTATCCAACGTTTGACCATCCGGAGTCACCTAGTGCAG — lower, 21200 fluorescence intensity (a.u.)
- TGGTGGAGAAGCTAATGAAGAGGGTGTTTTGTTGACTATGCGGAGTCACCTAGTGCAG — lower, 8500 fluorescence intensity (a.u.)
- GTTACATTCTTGTTCAGTCCTCACTACTCATCCCTACAATCGGAGTCACCTAGTGCAG — lower, 11500 fluorescence intensity (a.u.)
- CCCACTATCATCCGTCATCCGTGCAACGCACGGGCATTATCGGAGTCACCTAGTGCAG — lower, 9340 fluorescence intensity (a.u.)
- TCCGTTTTTTAATAGATGACGCCGTTGACTTTTTCTCACACGGAGTCACCTAGTGCAG — higher, 31700 fluorescence intensity (a.u.)
- CTCCCGCCGTCTCCGTCACCGTCTACCGTTTGCTCCAGTGCGGAGTCACCTAGTGCAG — lower, 9530 fluorescence intensity (a.u.)
- CTCCGTTTTTTAATAGATGACACCGTTGACTTTTTCTCACCGGAGTCACCTAGTGCAG — higher, 30600 fluorescence intensity (a.u.)
- GTCTCACCGGAGCTCCGCCGCCGCCGCCGCCGTTTTCTCCCGGAGTCACCTAGTGCAG — lower, 25700 fluorescence intensity (a.u.)
- GCCGCGGCGGAGCTCCCGTTTCCGTTGCCGTCTCCGGCGCCGGAGTCACCTAGTGCAG — lower, 11000 fluorescence intensity (a.u.)
- CGTTTTTTAATAGATGACGCCATTGACTTTTTCTCACATACGGAGTCACCTAGTGCAG — lower, 11000 fluorescence intensity (a.u.)
- CTGATTATACCATTGTTTTCGTTGCAACTAAATCTTGATACGGAGTCACCTAGTGCAG — lower, 9280 fluorescence intensity (a.u.)
- TGCAAGCTCCGCCGTTTGTGTGTAATGGGGTTTCCCAAATCGGAGTCACCTAGTGCAG — lower, 8230 fluorescence intensity (a.u.)
- CACTTCACCTTTTTTGCAAGATGCTACTACTAATTACTAACGGAGTCACCTAGTGCAG — lower, 10400 fluorescence intensity (a.u.)
- GATATACACACTTAGCTCTCCTACTGTGAGAATTCTCTTCCGGAGTCACCTAGTGCAG — lower, 9480 fluorescence intensity (a.u.)
- CCCTTTTTTATACCGTGGCATATCTCTCTGCATTTAATCTCGGAGTCACCTAGTGCAG — lower, 13700 fluorescence intensity (a.u.)
- ATATGGCATTGTTTCTGTGTTATTCAGGCGCACCTTTAAACGGAGTCACCTAGTGCAG — lower, 10100 fluorescence intensity (a.u.)
- CGGTTGCTCCTTTGCCTAATCACTCAATTCCAGTAACTTTCGGAGTCACCTAGTGCAG — lower, 8760 fluorescence intensity (a.u.)
- TTGGGGTTGGACCGGTTTTCATCTGTTCTTGTCCTGAGAGCGGAGTCACCTAGTGCAG — lower, 10800 fluorescence intensity (a.u.)
- GTGCAGCAATCATCTCGTCCACCTCACCTTACCCGAAACCCGGAGTCACCTAGTGCAG — lower, 8340 fluorescence intensity (a.u.)
- GCCTCTGCCAGCCGACGGCCGTTCGGCCCTCCGCGCACGCCGGAGTCACCTAGTGCAG — lower, 8320 fluorescence intensity (a.u.)
- CTTATCCACCATCAATGTTCCTGACTTCAATTTTTCGTTGCGGAGTCACCTAGTGCAG — lower, 10500 fluorescence intensity (a.u.)
- TAACATTGATTGTTATGTCACTTGTCTGTGGATCAACTCTCGGAGTCACCTAGTGCAG — lower, 9060 fluorescence intensity (a.u.)
- CTCTTGAACGTTGTCGCCCGCCGTTTCCCGCCGCTGTCTCCGGAGTCACCTAGTGCAG — lower, 18200 fluorescence intensity (a.u.)
- GCGCTCCCGTCGTTGTCTCCGCTGCTTTGTTTCTCGTCGCCGGAGTCACCTAGTGCAG — lower, 11600 fluorescence intensity (a.u.)
- CCGTTTCCCGCCGCTGTCTCCCGCCGGAGCCGCCCCTGCTCGGAGTCACCTAGTGCAG — lower, 9030 fluorescence intensity (a.u.)
- CTTCGTTTTTTAATAGATGACGCCGTTGACTTTTTCTCACCGGAGTCACCTAGTGCAG — lower, 22000 fluorescence intensity (a.u.)
- TAAATCCACGACCCTTCAGCTATCTATCTCAGCTCCAATCCGGAGTCACCTAGTGCAG — lower, 8170 fluorescence intensity (a.u.)
- CTGCAATCTAGCCATCTGTTATCTATCCATGCATCGATGTCGGAGTCACCTAGTGCAG — lower, 8120 fluorescence intensity (a.u.)
- ATAAACATAAACTTCCAACATTTCCGTCACATCATTCTAACGGAGTCACCTAGTGCAG — lower, 8970 fluorescence intensity (a.u.)
- CGTTTTTGCTCGGGTGGGCTGGGTTAGGGACTCATCTGCACGGAGTCACCTAGTGCAG — lower, 23800 fluorescence intensity (a.u.)
- CATATCCGTTTTTGCTCGGGTGGGCTGGGTTAGGGACTCACGGAGTCACCTAGTGCAG — lower, 19000 fluorescence intensity (a.u.)
- ATGGCGTTTGGGTTTGGCTCGGGTTGATCTGGATAAGGGACGGAGTCACCTAGTGCAG — lower, 9020 fluorescence intensity (a.u.)
- TTGGTGGGCCGTTATTTTGTTTGGGCTGGATTTGCACGTTCGGAGTCACCTAGTGCAG — lower, 11700 fluorescence intensity (a.u.)
- CACTCTGCAGCTCTGCTCGTTTTGCACACGGGTGACTCGTCGGAGTCACCTAGTGCAG — lower, 9700 fluorescence intensity (a.u.)
- TTTCGGCCCACATTCCTATCCGTTTTTGCTCGGGTGGGCTCGGAGTCACCTAGTGCAG — lower, 10900 fluorescence intensity (a.u.)
- CCGCGCATTTTTTTGGTTCGAAATTCCTTTGCTAAGCAAACGGAGTCACCTAGTGCAG — lower, 8380 fluorescence intensity (a.u.)
- AAGGTTGGCATGACAATTCTCACTACTTGGACTAACAGTTCGGAGTCACCTAGTGCAG — lower, 8310 fluorescence intensity (a.u.)
- TTCCAACTACCTAGCTCAGCTTAGTCTCTGGTTGACCATTCGGAGTCACCTAGTGCAG — lower, 8450 fluorescence intensity (a.u.)
- GCTTCTACAATCGGATGGATTCACCATTGATTCTCGTTTTCGGAGTCACCTAGTGCAG — lower, 8940 fluorescence intensity (a.u.)
- ACTTGATTTACGAACAGACATTTTTTATTTTTCTACACCACGGAGTCACCTAGTGCAG — lower, 9230 fluorescence intensity (a.u.)
- TTGGGGTCGAGATATCCGGTTTTGTGGTTTAGGGTCATGTCGGAGTCACCTAGTGCAG — lower, 9090 fluorescence intensity (a.u.)
- TATTTGATGCCGTTGACTTTTTTAAATATGTTTGACCGTTCGGAGTCACCTAGTGCAG — lower, 20900 fluorescence intensity (a.u.)
- ACTTTTTTAAATATGTTTGACCGTTCGTTTTATTCAAAAACGGAGTCACCTAGTGCAG — lower, 8320 fluorescence intensity (a.u.)
- ATTTGATGCCGTTGACTTTTTTAAATATGTTTAACCGTTCCGGAGTCACCTAGTGCAG — higher, 33000 fluorescence intensity (a.u.)
- TATTTGACGCCGTTGATTTTTTTAAATATGTTTGACCGTTCGGAGTCACCTAGTGCAG — lower, 11000 fluorescence intensity (a.u.)
- GAATTGATCTCATGCATGCCAACCCTTCTAGCAATCTATCCGGAGTCACCTAGTGCAG — lower, 9310 fluorescence intensity (a.u.)
- GGACCGTTCACTAACCCCGTAACCGTGTCGCGCGCGCAACCGGAGTCACCTAGTGCAG — lower, 9590 fluorescence intensity (a.u.)
- TTCTTATTTGCAAGTATACTGTTTTGCTTTTCTCTCTAATCGGAGTCACCTAGTGCAG — lower, 9690 fluorescence intensity (a.u.)
